Assay results taken from PubChem BioAssay AID686970 (National Center for Advancing Translational Sciences (NCATS), 2013).
Out of some 360,000 compounds screened, about 6,000 (1.7%) were called active. Roughly 8% stayed inconclusive and do not appear here. The full list was thinned out, with actives kept by preference. A number with no mark means an inactive call. The call rests on the fitted dose curve; in most records, active means well fitted cell-killing curve with a large enough effect; inconclusive means small, poorly fitted or top-dose-only effect, or effect the other way; inactive means flat fitted curve, though single readings scatter.
Potency means the concentration at half of the fitted maximal effect.

Test: qHTS for induction of synthetic lethality in tumor cells producing 2HG: qHTS for the HT-1080-NT fibrosarcoma cell line; further: nearly all actives have a fitted effect of over 55% in size
Settings: HT-1080-NT fibrosarcoma viability, CellTiter-Glo ATP luminescence, 48 h; series mostly up to 46.1 µM; activity, negative = less viability: at the top concentration
Source text: Unbiased genomic sequencing for 22 glioma genomes found recurrent mutation of IDH1 on chromosome 2q33, a gene encoding the cytosolic isoform of IDH1 associated with the tricarboxylic acid cycle (TCA) that catalyzes the oxidative decarboxylation of isocitrate, yielding alpha-ketoglutarate and CO2 via NADP+ to NADPH conversion. Subsequent studies confirmed the recurrent IDH mutations in up to 70% of secondary gliomas and in 10% of AML cases. In addition, the somatic mutation of cancer-associated IDH1 is a point mutation resulting in various amino-acid substituents at Arginine132 (IDH1 R132), a key residue found in the enzyme's active site that when mutated, results in the loss-of-function in metabolizing isocitrate but confers a gain-of-function to produce the oncometabolite 2-hydroxyglutarate (2HG). This in effect defines IDH1 as an oncogene and provides an extraordinary opportunity to discover chemical probes against mutant IDH1 that may translate into much needed new therapies for glioma and AML patients.
This assay aims to perform a synthetic lethal screen for chemical probes specific for 2HG-producing tumor cells using matched paired cell lines (1) HT-1080-NT fibrosarcoma cell line that overproduces 2HG and (2) HT-1080-IDH1KD cell line which has IDH1 expression knocked-down. Desirable compounds are toxic to the NT fibrosarcoma cells but not to the IDH1KD cell line. The data in this AID corresponds to the results of the qHTS against the HT-1080-NT fibrosarcoma cell line.
[1] Dang L, Jin S, Su SM. IDH mutations in glioma and acute myeloid leukemia. Trends of Mol Med. 2010; 16(9): 387-97.
[2] Dang L et al. Cancer-associated IDH1 mutations produce 2-hydroxyglutarate. Nature. 2010; 465(7300):966.
NIH Molecular Libraries Probe Production Centers Network [MLPCN]
NIH Chemical Genomics Center [NCGC]
Assay Submitter (PI): Lenny Dang Ph.D., Agios Pharmaceuticals
Suspensions of trypsinized HT-1080-NT cells were dispensed into white, tissue culture-treated, solid 1536-well plates at 5uL/well (750 cells/well final concentration) in RPMI medium supplemented with 5% FBS. Plates were incubated at 37 degrees C for 2 hours, after which 23 nL of compounds or DMSO were delivered to each well using a pin tool. Plates were then incubated at 37 degrees C for an additional 48 hours. CellTiter-Glo viability reagent (Promega) was dispensed into wells (2.5uL/well) and incubated at room temperature for 10 minutes. The plates were measured on a PerkinElmer ViewLux plate reader for luminescent signal (clear filter, 1 sec exp). DMSO-treated control wells and media-only (no cells) control wells were used to normalize %Activity of identified toxic compounds; DMSO-treated wells corresponded to 0%Activity (100% viability), while media-only controls were used to normalize 100%Activity (0% viability).
Concentration-response curves were fitted to the signals arising from the resulting luminescence. The concentration-effect curves were then classified based on curve quality (r2), response magnitude and degree of measured activity, and compounds were subsequently categorized based on their curve class.
With `O=C(NCC(O)c1nc2ccccc2[nH]1)c1ccc(Br)cc1` (configuration not stated) the “activity, negative = less viability” value was 25.9%. In the case of `CN(/N=C/c1ccccc1)C(=S)c1ccccc1`, the “activity, negative = less viability” value is reported as -15.8%. In the case of `O=C(Nc1nnc(C2CC2)s1)c1ccccn1`, the Potency is reported as 7.08 µM (active). In the case of `C/C(=N\NC(=O)c1ccoc1C)c1ccccc1O`, the Potency is reported as 3.26 µM (active). For `COc1cc2nc(N3CCCN(C)CC3)nc(NC3CC3)c2cc1OC`, the “activity, negative = less viability” value was -21.4%. For `COC(=O)[C@]12CCCCC=C1N(Cc1ccc3c(c1)OCO3)C(=O)[C@H](CC(=O)N1CCOCC1)C2`, the “activity, negative = less viability” value was 8.8%. With `CCCCc1c(-c2ccc(Br)cc2)ncn1CCc1ccccc1OC` the Potency was 9.2 µM (active). For `COc1cc(OC)c(N2CC(C(=O)Nc3cc(Cl)ccc3N3CCOCC3)CC2=O)cc1Cl` (configuration not stated), the Potency was 5.8 µM (active). With `CCCNC(=O)C1(C)CCCN(C(=O)c2cccc(OC(C)=O)c2C)C1` (configuration not stated) the “activity, negative = less viability” value was 0.104%. With `COC(=O)[C@@]1(Sc2ccc(C)cc2)CC(=O)N(c2cccc(SC)c2)[C@@H]1c1ccccc1` the “activity, negative = less viability” value was -37.1%. In the case of `NCCCCC(C(=O)O)N(C(=O)OCc1ccccc1)C(=O)OCc1ccccc1` (configuration not stated), the “activity, negative = less viability” value is reported as 5.55%. With `CCCCCCCCCCOC(=O)Cn1c(COc2ccc(C)cc2)[n+](C)c2ccccc21` the Potency was 18.4 µM (active). In the case of `CC1(C(=O)NS(=O)(=O)c2ccccc2Cl)CCN1C(=O)c1cccc(F)c1` (configuration not stated), the “activity, negative = less viability” value is reported as 16.3%. In the case of `O=C1c2cccc3c([N+](=O)[O-])ccc(c23)C(=O)N1CC1CCCO1` (configuration not stated), the Potency is reported as 23.1 µM (active). With `Cc1cc(C(=O)Nc2nnc(C3CC3)s2)c(C)s1` the activity, negative = less viability was -2.13% [at 9.24 µM]. In the case of `CCOC(=O)c1c(NC(=O)COC(=O)c2ccc(S(=O)(=O)C(F)F)cc2)sc(C(=O)N(C)C)c1C`, the “activity, negative = less viability” value is reported as 8.55%. In the case of `COC(=O)CCCCC1=CCC2C(=O)C=C(O)C2C1` (configuration not stated), the “activity, negative = less viability” value is reported as 6.86%. With `Cc1[nH]n(C)c(=O)c1C(=O)c1c(-c2c(Cl)cccc2Cl)noc1C` the Potency was 20.6 µM (active). With `Cc1ccc(Cc2c(-c3ccc(C)cc3)nc3c4ccccc4ccn23)cc1` the “activity, negative = less viability” value was -2.86%. With `O=C1NC(c2ccccc2)Oc2ccccc21` (configuration not stated) the “activity, negative = less viability” value was 6.8%. With `CC(C)OC(=O)c1ccc(NCc2cc(O)ccc2O)cc1Cl` the Potency was 20.6 µM (active). With `CC1(c2ccccc2)NC(=O)N(CC(=O)Nc2cc(Cl)ccc2N2CCOCC2)C1=O` (configuration not stated) the “activity, negative = less viability” value was -1.63%. With `O=C(C=CC(=O)Nc1ccc(F)cc1F)Nc1ccc(F)cc1F` the “activity, negative = less viability” value was 7.85%. In the case of `Cc1ccccc1-c1nc(NC(C)C)nc2cc(-c3ccccc3)sc12`, the “activity, negative = less viability” value is reported as -0.193%. With `Cc1ccc([C@H]2N[C@]3(CCCN(Cc4ccccc4)C3=O)[C@H]3C(=O)N(Cc4ccccc4)C(=O)[C@@H]23)cc1` the “activity, negative = less viability” value was -8.22%. For `c1ccc(-c2nnc(N3CCOCC3)c3ccccc23)cc1`, the “activity, negative = less viability” value was 0.217%. For `N#Cc1c(NC(=O)C2CCCO2)sc2c1CCCCC2` (configuration not stated), the “activity, negative = less viability” value was -5.07%. With `CC1(C(=O)NS(=O)(=O)c2ccccc2)CCN1C(=O)C/C=C/c1ccccc1` (configuration not stated) the “activity, negative = less viability” value was 1.36%. With `COc1ccc(CN2C(=O)C(CC(=O)NCCN3CCOCC3)CC(C(=O)N(C(C)C)C(C)C)=C2C)cc1` (configuration not stated) the “activity, negative = less viability” value was 1.88%. With `COc1ccc(CC(NC(C)=O)C(=O)NC2CCN(C(=O)C3CC3)CC2)cc1OC` (configuration not stated) the “activity, negative = less viability” value was 21%. With `NC(CSC(c1ccccc1)(c1ccccc1)c1ccc(-c2ccccc2)cc1)C(=O)O` (configuration not stated) the “activity, negative = less viability” value was -1.58%. With `O=C(O)CSc1c2c(nc3cc(C(=O)Nc4cccc(C(F)(F)F)c4)ccc13)CCCC2` the “activity, negative = less viability” value was 12.9%. With `O=C1COc2ccc(S(=O)(=O)Nc3ccc(OC(F)(F)F)cc3)cc2N1` the “activity, negative = less viability” value was -5.86%. With `O=C(COC(=O)Cc1ccc(Cl)cc1Cl)NCc1ccco1` the “activity, negative = less viability” value was 0.36%. For `COc1cccc(C(O)c2nc3ccccc3n2C)c1` (configuration not stated), the “activity, negative = less viability” value was -2.98%. For `COc1ccc(/C=C2/CCCc3ccccc3C2=O)cc1`, the Potency was 8.2 µM (active). In the case of `CCC1OC(C2CC2)CC2=C1C(=O)OC(C)(C)O2` (configuration not stated), the “activity, negative = less viability” value is reported as 14.2%. For `O=C(NCc1cccc(C(F)(F)F)c1)c1ccc2sc(COCCO)nc2c1`, the “activity, negative = less viability” value was 0.384%. In the case of `CN(C)C(=O)c1cccc(-c2cnc3c(NC=O)cc(-c4ccc(C(=O)N5CCOCC5)cc4)cn23)c1`, the “activity, negative = less viability” value is reported as -6.25%. With `CCN(CC)C(=O)CCC(=O)Nc1ccc(C(=O)OC)cc1` the “activity, negative = less viability” value was -1.07%. In the case of `CC1(C(=O)O)CCCN(C(=O)/C=C/c2ccccc2)C1` (configuration not stated), the “activity, negative = less viability” value is reported as 3.18%. With `Cc1ccc(NS(=O)(=O)c2ccc(C(C)(C)C)cc2)cn1` the “activity, negative = less viability” value was 1.12%. With `Cc1cccc(C(=O)Nc2ccc(C(=O)N/N=C/c3cccc(C)n3)cc2)c1` the “activity, negative = less viability” value was -8.14%. For `COC(=O)[C@]12CCCCC=C1N(CCC1=CCCCC1)C(=O)[C@H](CC(=O)N1CCSCC1)C2`, the “activity, negative = less viability” value was -10.5%. For `COc1ccc(C(N)c2csc(NC(=O)Nc3cccc(C(F)(F)F)c3)n2)cc1` (configuration not stated), the Potency was 20.6 µM (active). In the case of `COc1ccccc1CNc1nc(Nc2ccccc2Cl)c2sccc2n1`, the “activity, negative = less viability” value is reported as -7.83%. For `Clc1cc(-c2ccc(/C=N/n3cnnc3)o2)ccc1Br`, the “activity, negative = less viability” value was 17.7%. With `COCCCNC(=O)Cn1cc(/C=C(\C#N)C(=O)N2CCN(c3ccccc3)CC2)c2ccccc21` the “activity, negative = less viability” value was 0.984%. For `NC(=O)CSc1nnc(-c2cccc(S(=O)(=O)N3CCOCC3)c2)o1`, the “activity, negative = less viability” value was 0.364%. In the case of `COc1ccc(CCNC(=S)NC(=O)/C=C/c2ccc(C)cc2)cc1OC`, the Potency is reported as 6.31 µM (active). In the case of `CC(=O)C[C@@H]1OC[C@H](CO)N1S(=O)(=O)c1ccc(C)cc1`, the “activity, negative = less viability” value is reported as 21.5%. For `CCCCCCN1CCN(C2CN(Cc3cn(CCCCCC)nn3)S(=O)(=O)C2)CC1` (configuration not stated), the “activity, negative = less viability” value was -28.1%.
